This passage reports growth inhibition results from PubChem BioAssay (NCI).

Compounds without any hit were thinned out: in the full panel of roughly 79,000, 15% have a hit. A number with no mark means an inactive call. Active and inactive are the calls of the source. Cut-off read from the data, not from the text of the source: active = growth inhibition above about 70%; inactive = the rest.

The assay is described as follows: NCI Yeast Anticancer Drug Screen. Data for the rad18 strain (AID 177). To be noted: S. cerevisiae rad18 mutant growth inhibition, hits give high values. Here is the method:
Growth inhibition of yeast strains with defined genetic alterations is measured as a screen for potential anti-cancer activity. Selected strains with alterations in DNA damage repair or cell cycle control were exposed to compounds and growth inhibition was measured relative to vehicle treated controls. The strain used in this assay is rad18

On to `O=C1C=CC(=O)N1c1ccc2c(c1)OCO2`, for which the growth inhibition by setting is: (at 1.2 µM) -6%; (at 3.7 µM) 58%; (at 11.0 µM) 100% (active); (at 33.0 µM) 100% (active); (at 100.0 µM) 99% (active).
Consider `OCCNCCOc1ccc(/C(=C(/Cl)c2ccccc2)c2ccccc2)cc1`, for which the growth inhibition by setting is: (at 1.2 µM) -8%; (at 3.7 µM) -6%; (at 11.0 µM) 24%; (at 33.0 µM) 98% (active); (at 100.0 µM) 98% (active).
Consider `CCOC(=O)C(NC(=O)CC)(N1CCN(c2cc3c(cc2F)c(=O)c(C(=O)O)cn3C2CC2)CC1)C(F)(F)F` (stereo not given), for which the growth inhibition (at 1.2 µM) was -2%; the growth inhibition (at 3.7 µM) was -2%; the growth inhibition (at 11.0 µM) was 0%; the growth inhibition (at 33.0 µM) is 23%; the growth inhibition (at 100.0 µM) is 91% (active).
Consider `O=Cc1coc2ccccc2c1=O`, for which the growth inhibition is, setting by setting: (at 1.2 µM) 5%; (at 3.7 µM) 19%; (at 11.0 µM) 18%; (at 33.0 µM) 20%; (at 100.0 µM) 67%.
`On1cnc(=S)c2[nH]cnc21`: the growth inhibition was -40% (at 1.2 µM); -33% (at 3.7 µM); -55% (at 11.0 µM); -61% (at 33.0 µM); -67% (at 100.0 µM).
For the molecule `N#C/C(=C1C=C(Br)/C(=N\O)C=C\1Cl)c1cccc2ccccc12`, the growth inhibition reads like this: (at 1.2 µM) 0%; (at 3.7 µM) 12%; (at 11.0 µM) 91% (active); (at 33.0 µM) 89% (active); (at 100.0 µM) 95% (active).
`O=C1c2c(O)cccc2-c2nn(CCNCCO)c3ccc(NCCNCCO)c1c23`: the growth inhibition is 13% (at 1.2 µM); 15% (at 3.7 µM); -2% (at 11.0 µM); 9% (at 33.0 µM); 0% (at 100.0 µM).
For `O=C(NCCCCCN1CCC2(CCCCC2)CC1)C(C1CCCCC1)C1CCCCC1`, the growth inhibition (at 1.2 µM) was 8%; the growth inhibition (at 3.7 µM) was 11%; the growth inhibition (at 11.0 µM) is 69%; the growth inhibition (at 33.0 µM) was 100% (active); the growth inhibition (at 100.0 µM) is 98% (active).
